# Results reported in PubChem BioAssay.
# The source made the active and inactive calls. Rule as the data show it, unless noted: active = nuclear beta-catenin stimulation mostly above about 4.2% (no sharp cut-off); inactive = mostly below about 10%.
# Assays:
# [1] = stimulators of nuclear beta-catenin in C2C12, primary screen, imaging, WNT3A-conditioned medium, mouse C2C12, NPC library (AID 1117326); conditions: stronger effect = higher value; also: reference of the scale not given here
# [2] = stimulators of insulin release from INS-1E, primary screen, cell-based, 5 mM glucose, NPC library (AID 1117329;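 active = compound raises insulin release from rat beta cells at 5 mM glucose, no numeric limit stated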; also: reference of the scale not given here); conditions: rat INS-1E insulin secretion, at 10 µM, stronger effect = higher value
# [3] = growth inhibition of GSK3B-pretreated HCT116 cells – cell-based, CellTiter-Glo, 0.2 to 20 µM (AID 1117336;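 active = compounds lowering colon cancer cell viability after pretreatment blocking the GSK3B kinase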); conditions: HCT116 viability after GSK3B inhibitor, at 20 µM, stronger effect = higher value
# [4] = inhibition of endothelial tube formation, primary screen, imaging, VEGF stimulated, CD31 staining, tube area, NPC library (AID 1117340;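 active = compound that reduces growth-factor-driven endothelial tube area in a mixed cell culture, no cutoff stated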); conditions: VEGF-stimulated ADSC/ECFC co-culture, at 10 µM, stronger effect = higher value
# [5] = glucagon-like peptide 1 release enhancers, primary assay, NCI-H716 cell line, NPC library (AID 1117341;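 active = compound raises GLP1 secretion from the human gut endocrine cells, with no numeric limit stated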; also: reference of the scale not given here); conditions: NCI-H716 cells, at 10 µM, stronger effect = higher value
# [6] = HCT116 colon cancer cell growth inhibition, primary screen, CellTiter-Glo luminescence, NPC library (AID 1117342;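 active = compounds that lower survival of HCT116 colon cancer cells in the luminescence readout, no numeric limit stated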); conditions: at 20 µM (top of the series)
# [7] = CellTiter-Glo luminescent readout of SW480 viability loss, NPC library primary (AID 1117343;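 active = compounds that lower viability of the colon cancer cells in the luminescence readout, with no numeric limit stated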); conditions: CellTiter-Glo luminescence; at 20 µM (top of the series)
# [8] = decreased DLD-1 cellular survival, CellTiter-Glo luminescent readout, NPC compound collection, primary HTS (AID 1117346;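 active = compounds that lower survival of DLD-1 colon cancer cells in the luminescence readout, no cutoff given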); conditions: DLD-1 viability, CellTiter-Glo luminescence; at 20 µM (top of the series)
SMILES,nuclear beta-catenin stimulation ([1]; at 10 µM),"nuclear beta-catenin stimulation ([1]; stimulation, at 2 µM)",insulin secretion stimulation [2],viability decrease [3],tube area decrease [4],GLP1 secretion stimulation [5],inhibition of viability [6],viability decrease (inhibition) [7],viability decrease (inhibition) [8]
c1ccc2sc(SN3CCOCC3)nc2c1,0.5% (inactive),2.1%,-2.6% (inactive),2.05% (inactive),18.9% (inactive),-0.9% (inactive),-10.4% (inactive),110% (active),6.4% (inactive)
COc1ccc([C@@H]2CC(=O)c3c(O)cc(O[C@@H]4O[C@H](CO[C@@H]5O[C@@H](C)[C@H](O)[C@@H](O)[C@@H]5O)[C@@H](O)[C@H](O)[C@@H]4O)cc3O2)cc1O,1.6% (inactive),2.4%,-0.9% (inactive),-10.2% (inactive),-4.7% (inactive),-1% (inactive),-1.6% (inactive),-2.4% (inactive),41.4% (inactive)
C[N+](C)(CCOc1ccccc1)Cc1cccs1,-0.3% (inactive),1.1%,2.65% (inactive),22.9% (inactive),-14.7% (inactive),-1.6% (inactive),27.5% (inactive),-11.3% (inactive),1.8% (inactive)
CCC(C(=O)OCCN1CCOC(c2ccccc2)C1C)c1ccccc1 (stereo not drawn),1% (inactive),1.6%,1.7% (inactive),-40.8% (inactive),3.7% (inactive),5.9% (inactive),15.8% (inactive),-0.4% (inactive),22.2% (inactive)
Cc1ncc(COP(=O)(O)O)c(C=O)c1O,-1.1% (inactive),-0.2%,-0.8% (inactive),9.5% (inactive),-0.4% (inactive),-1.1% (inactive),4.63% (inactive),-1.4% (inactive),3.4% (inactive)
COc1ccccc1OCC1CNC(=O)O1 (stereo not drawn),-2% (inactive),0.2%,0.9% (inactive),-16.8% (inactive),-6.7% (inactive),-1.6% (inactive),4.4% (inactive),15.3% (inactive),-2.8% (inactive)
NC(=O)NC1N=C([O][Al])NC1=O (stereo not drawn),0.7% (inactive),-0.2%,0.3% (inactive),13.8% (inactive),0.8% (inactive),-2.5% (inactive),2.07% (inactive),19.8% (inactive),-4.5% (inactive)
CCC(C(=O)OCCN(CC)CC)c1ccccc1 (stereo not drawn),1.2% (inactive),-0.6%,1.3% (inactive),-8.4% (inactive),-11.9% (inactive),-2.1% (inactive),-0.3% (inactive),4.5% (active),-11.1% (inactive)
Cc1[nH]cnc1-c1ccc(Cl)cc1,1.4% (inactive),1%,0.25% (inactive),11.7% (inactive),-1.2% (inactive),0.1% (inactive),17% (inactive),-17.6% (inactive),3.8% (inactive)
CC(C(=O)O)c1ccc(/C=C2\CCCCC2=O)cc1 (stereo not drawn),0% (inactive),-1.5%,0% (inactive),5.4% (inactive),0.5% (inactive),2.1% (inactive),-19.6% (inactive),25.5% (inactive),-23.7% (inactive)
O=C(O)Cn1cnnn1,0.5% (inactive),-0.1%,-0.9% (inactive),-1.1% (inactive),-3.2% (inactive),3.3% (inactive),4.9% (inactive),-14.8% (inactive),6% (inactive)
Nc1c(NC/C=C\COc2cc(CN3CCCCC3)ccn2)c(=O)c1=O,0.1% (inactive),-1.1%,0.1% (inactive),2.9% (inactive),1% (inactive),4% (inactive),8.6% (inactive),-4.4% (inactive),-5% (inactive)
CC(=O)OCC(=O)Nc1cc(C#N)cc(NC(=O)COC(C)=O)c1Cl,-0.4% (inactive),-1.4%,4% (inactive),-0.6% (inactive),-12.8% (inactive),3.3% (inactive),0.9% (inactive),-20.3% (inactive),1.6% (inactive)
O=C(O)[C@@H]1CCCN1,0.9% (inactive),1.2%,1.6% (inactive),2.9% (inactive),-4% (inactive),-1.7% (inactive),36.6% (inactive),42.8% (inactive),57.9% (active)
O=Cc1ccc(O)c(O)c1O,1.4% (inactive),1.9%,-1.7% (inactive),87.5% (active),3.3% (inactive),3.4% (inactive),44.2% (inactive),78.5% (active),36.5% (inactive)
NC(=S)N=Nc1ccc(NN=C(N)N)cc1,1.9% (inactive),0.5%,6.7% (inactive),-24.6% (inactive),15.7% (inactive),-3.7% (inactive),4.5% (inactive),25% (inactive),72.1% (active)

SMILES,nuclear beta-catenin stimulation ([1]; at 10 µM),"nuclear beta-catenin stimulation ([1]; stimulation, at 2 µM)",insulin secretion stimulation [2],viability decrease [3],tube area decrease [4],GLP1 secretion stimulation [5],inhibition of viability [6],viability decrease (inhibition) [7],viability decrease (inhibition) [8]
O=C(O)c1ccccc1S,4.7% (inactive),-1.3%,-0.1% (inactive),1% (inactive),13.4% (inactive),-1.4% (inactive),2.1% (inactive),31.6% (inactive),-3.4% (inactive)
O=C(O)c1ccccc1Nc1cc(Cl)ccc1C(=O)O,2% (inactive),-1.8%,0.5% (inactive),2.4% (inactive),-18.4% (inactive),0.1% (inactive),-1.2% (inactive),-23.2% (inactive),-18.7% (inactive)
CC(C)Cc1ccc(CC(=O)O)cc1,-0.7% (inactive),-0.2%,0.2% (inactive),-11.5% (inactive),-13.7% (inactive),-1.8% (inactive),-3.5% (inactive),4.2% (inactive),-8% (inactive)
NC(=O)C[C@H](N)C(=O)O,3% (inactive),1.1%,-1.3% (inactive),-1% (inactive),-19.4% (inactive),2.4% (inactive),0.3% (inactive),0.2% (inactive),5.4% (inactive)
CC[N+]1(CC)CCC(=C(c2ccccc2)c2ccccc2)C1C (stereo not drawn),-1.3% (inactive),-2.2%,1.7% (inactive),-4.6% (inactive),-9.4% (inactive),3.8% (inactive),22.7% (inactive),1.6% (inactive),34.6% (inactive)
CCCCCCCCCCCCCC[N+](C)(C)Cc1ccccc1,55% (active),-0.7%,3.5% (inactive),99.5% (active),109% (active),-0.6% (inactive),99.2% (active),101% (active),102% (active)
O=C(CCN1CCC(c2ccccc2)C1)c1ccc2c(c1)OCCO2 (stereo not drawn),12.8% (inactive),0.5%,0% (inactive),11.6% (inactive),17% (active),1.4% (inactive),-10.2% (inactive),158% (active),101% (active)
O=S(=O)(O)CC(S)CS (stereo not drawn),-1% (inactive),-0.1%,-3.4% (inactive),-25.4% (inactive),-1.9% (inactive),-7% (inactive),4.3% (inactive),3.8% (inactive),-6.6% (inactive)
O=C(O)c1ccccc1-c1ccc(C(F)(F)F)cc1,2.2% (inactive),0.7%,-0.1% (inactive),-52.5% (inactive),21.5% (inactive),5.5% (inactive),-0.77% (inactive),31.1% (inactive),-11.8% (inactive)
CCCCCCCCCCCCCCCCCC(=O)[O][Al],0.2% (inactive),-0.8%,0.8% (inactive),2.3% (inactive),-3.5% (inactive),-1.2% (inactive),5.4% (inactive),-3.6% (inactive),-0.7% (inactive)
CCCCCCCCCCCCCCCCCC(=O)O,0.8% (inactive),0.7%,-1.2% (inactive),-8.8% (inactive),-12.7% (inactive),-0.3% (inactive),1.8% (inactive),18.8% (inactive),-6.85% (inactive)
Nc1ccc(S(=O)(=O)Nc2ccccc2)cc1,1% (inactive),0.9%,-2.7% (inactive),-9.8% (inactive),10.5% (inactive),3.7% (inactive),-1.7% (inactive),5.2% (inactive),0.95% (inactive)
CCCCCCCC/C=C\CCCCCCCCN,-3.5% (inactive),2.6%,-0.6% (inactive),18.7% (inactive),90% (active),24.7% (active),33.8% (inactive),147% (active),106% (active)
Cc1cccc(C)c1OCC(=O)N[C@@H](Cc1ccccc1)[C@@H](O)C[C@H](Cc1ccccc1)NC(=O)[C@H](C(C)C)N1CCCNC1=O,2% (inactive),-0.1%,2.4% (inactive),67.4% (active),2% (inactive),1.5% (inactive),43.5% (inactive),80.2% (active),73.5% (active)
N[C@@H](CSSC[C@H](N)C(=O)O)C(=O)O,1.1% (inactive),3.2%,-2.2% (inactive),0.8% (inactive),-4% (inactive),3.6% (inactive),-21.6% (inactive),38.7% (inactive),8.45% (inactive)
C[C@H](N)C(=O)N[C@@H](C)C(=O)NC1[C@H]2CN(c3nc4c(cc3F)c(=O)c(C(=O)O)cn4-c3ccc(F)cc3F)C[C@@H]12 (stereo partly drawn),0.2% (inactive),-2.1%,3.4% (inactive),80.7% (active),1.8% (inactive),0.7% (inactive),27.2% (inactive),2.9% (inactive),-9.3% (inactive)
